# Experimental data taken from PubChem BioAssay (EPA / NIEHS).
# Active and inactive are the calls of the source. Rule for the calls: active = hit-call score of the fitted dose curve at least 0.9, where 1 is the maximum; inactive = score below 0.9.
# Assay: CCTE_Shafer_MEA_acute_burst_percentage_std: CCTE's Neural Acute Assay for Standard Deviation of Burst Percentage, Shafer Lab (AID 2284018);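 note: fitted in the negative direction so actives lower burst percentage SD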
# In short: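 Primary rat cortical neurons on 16-electrode MEA wells were recorded 40 min at baseline (DIV 13 or 15), then 40 min after compound (0.03-40 uM), at 37 C. Well value is SD across electrodes of spikes-in-bursts/total spikes; endpoint is percent change, DMSO-referenced.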
SMILES,outcome,AC50
CC[C@H](C)C(=O)O[C@H]1C[C@H](O)C=C2C=C[C@H](C)[C@H](CC[C@@H](O)C[C@@H](O)CC(=O)O)[C@H]21,inactive,–
CCCCCCCC1CCC(=O)O1 (stereo not drawn),inactive,–
OCc1ccccc1,inactive,–
CC(C)C(=O)Nc1ccc([N+](=O)[O-])c(C(F)(F)F)c1,inactive,–
CCCc1ccccc1,inactive,–
CCCCC(CC)C(=O)OCCOCCOCCOC(=O)C(CC)CCCC (stereo not drawn),inactive,–
CCc1ccc(O)c(C(C)(C)C)c1,–,20 µM (active)
c1ccc(C(O[C@@H]2CCCN(CCc3ccc4c(c3)OCO4)C2)c2ccccc2)cc1,inactive,–
COc1cc2c(c(OC)c1OC)-c1ccc(OC)c(=O)cc1[C@@H](NC(C)=O)CC2,inactive,–
OC(CCl)CCl,inactive,–
C=CCc1cc(S(=O)(=O)c2ccc(O)c(CC=C)c2)ccc1O,inactive,–
O=S(=O)(O)c1ccc(N=Nc2c(O)ccc3cc(S(=O)(=O)O)ccc23)cc1,inactive,–
Cn1c(=O)c2[nH]cnc2n(C)c1=O,inactive,–
COc1cc(C(C)C)c2c(c1)S(=O)(=O)N(COc1cc(=O)n3cccc(OCCN4CCCCC4)c3n1)C2=O,–,7.87 µM (active)
COCc1nnc(-c2ccc[n+]([O-])c2)n1-c1c(Cl)c(Cl)cc2[nH]c(=O)c(=O)[nH]c12,inactive,–
CCCCCCCC/C=C\CCCCCCCC(=O)OC[C@@H](O)[C@H]1OC[C@H](O)[C@H]1O,inactive,–
c1ccc2cc3ccccc3cc2c1,inactive,–
Cc1ncc([C@@H](CCCCCCc2ccc3c(n2)NCCC3)CC(=O)O)cn1,inactive,–
